Results taken from PubChem BioAssay (NCATS).
“And” between values parts separate entries of the source, which are not always exact repeats. Equal values may be shown once. Results filed as inconclusive are left out. Where a structure was tested more than once in an assay, its records may differ in their call. The source made the active and inactive calls. Unless noted, calls come from the whole dose curve; as a rule, active = well fitted curve in the direction sought with a large enough effect; inconclusive = small, poorly fitted or top-dose-only effect, or another doubt; inactive = no such curve, though single readings can be large; an effect the other way counts as inactive or inconclusive.

What was measured:
[1] = qHTS for Inhibitors of Plasmodium falciparum (DD2) proliferation (AID 504314); note: potency is the fitted concentration of half-maximal effect;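 for activity, negative = inhibition: parasite DNA measured by SYBR Green fluorescence after red cell lysis; plate controls were DMSO vehicle for no effect and artemisinin wells for full effect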
In short: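 Fluorescence read-out (ex 485/em 535 nm) of SYBR Green-stained parasite DNA quantifies intraerythrocytic growth. Cultures at 0.3% parasitemia and 2.5% hematocrit were treated for 72 h; data normalized to DMSO and 0.29 uM artemisinin wells.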

[2] = qHTS for Inhibitors of Plasmodium falciparum (7G8) proliferation (AID 504316); note: nearly all actives have a fitted effect of over 65% in size; note: potency is the fitted concentration of half-maximal effect;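 for activity change, negative = inhibition: series mostly up to about 6.7 µM; 0% = DMSO vehicle and -100% = 0.29 µM artemisinin full kill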
In short: (§1)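 Erythrocytes infected with P. falciparum line (0.3% parasitemia, 2.5% hematocrit final) incubated with compounds 72 h at 37 °C, 5% CO2; SYBR Green lysis buffer added, fluorescence read next day. Normalized to 0.29 uM artemisinin and DMSO.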

[3] = qHTS for Inhibitors of Plasmodium falciparum (HB3) proliferation (AID 504318); note: nearly all actives have a fitted effect of over 60% in size; note: potency is the fitted concentration of half-maximal effect;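 for activity change, negative = inhibition: 0% = DMSO vehicle and -100% = artemisinin control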
In short: as §1

[4] = qHTS for Inhibitors of Plasmodium falciparum (CP250) proliferation (AID 504320); note: potency is the fitted concentration of half-maximal effect;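 for activity change, negative = inhibition: plate controls were DMSO vehicle for no effect and 0.29 µM artemisinin control for full effect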
In short: as §1

[5] = biological target: Atrial natriuretic peptide receptor 1 (Homo sapiens) (UniProt P16066); test: Natriuretic polypeptide receptor (hNpr1) antagonism - Pilot CMLD screen (AID 1347052; calls by dose curve;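 note: cGMP level read as GloSensor luciferase luminescence after agonist stimulation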; note: potency is the fitted concentration of half-maximal effect;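 for activity change, negative = inhibition: HEK293 cells with hNpr1 stimulated by hNppA peptide at 0.1 nM; series mostly up to about 9.2 µM; % is set by controls: 0 for no effect and ±100 for the full control effect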)
[6] = biological target: Cytochrome P450 2C9 (Homo sapiens) (UniProt P11712); test: qHTS Assay for Inhibitors and Substrates of Cytochrome P450 2C9 (AID 883); note: nearly all actives have a fitted effect of over 60% in size; note: potency is the fitted concentration of half-maximal effect; for activity change, negative = inhibition: % is set by controls: 0 for no effect and ±100 for the full control effect
In short: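 Human CYP2C9 (10nM) hydroxylated Luciferin-H (100uM, at its KM) to luciferin in 25mM KPO4. Compound was preincubated 10 min at 37C, then NADPH regeneration started a 60 min reaction at 37C. Luminescence was read after detection reagent, normalized to 57uM sulphaphenazole.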

[7] = biological target: Cytochrome P450 3A4 (Homo sapiens) (UniProt P08684); test: qHTS Assay for Inhibitors and Substrates of Cytochrome P450 3A4 (AID 884); note: nearly all actives have a fitted effect of over 50% in size; note: potency is the fitted concentration of half-maximal effect; for activity change, negative = inhibition: series mostly up to about 57 µM; % is set by controls: 0 for no effect and ±100 for the full control effect
In short: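 20 nM human CYP3A4 with 25 uM Luciferin-PPXE (at KM) in 200 mM KPO4, preincubated 10 min with compound; NADPH regeneration started a 60 min RT reaction. Luciferin detected by luminescence, normalized to 57 uM ketoconazole as full inhibition.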

[8] = biological target: Cytochrome P450 3A4 (Homo sapiens) (UniProt P08684); test: qHTS Assay for Activators of Cytochrome P450 3A4 (AID 885); note: nearly all actives have a fitted effect of over 65% in size
In short: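 Quantitative HTS format: compounds preincubated with 20nM human CYP3A4 and Luciferin-PPXE substrate at KM, reaction started by NADPH regeneration, stopped after 60 min, luciferase luminescence read 20 min later.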

[9] = biological target: Cytochrome P450 2D6 (Homo sapiens) (UniProt P10635); test: qHTS Assay for Inhibitors and Substrates of Cytochrome P450 2D6 (AID 891);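 note: luciferin methyl ether substrate demethylated by CYP2D6 with NADPH regeneration; % is set by controls: 0 for no effect and ±100 for the full control effect; nearly all actives have a fitted effect of over 60% in size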
In short: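 Human CYP2D6 (5 nM) with 30 uM Luciferin-ME EGE (at Km) in 100 mM KPO4, compound preincubated 10 min, then NADPH regeneration system for 60 min at room temperature. Luciferin read by luminescence; normalized to 1.43 uM quinidine.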

[10] = biological target: Cytochrome P450 2C19 (Homo sapiens) (UniProt P33261); test: qHTS Assay for Inhibitors and Substrates of Cytochrome P450 2C19 (AID 899); note: nearly all actives have a fitted effect of over 60% in size; note: potency is the fitted concentration of half-maximal effect; for activity, negative = inhibition: % is set by controls: 0 for no effect and ±100 for the full control effect
In short: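 Human CYP2C19 (5nM) with Luciferin-H EGE at 10uM (its KM) in 50mM KPO4 was preincubated with compound for 10 min at 37C. NADPH regeneration started a 60 min 37C reaction. Luciferin was read by luminescence, normalized to 57uM ketoconazole.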

Sequence of Cytochrome P450 3A4 (Homo sapiens) (P08684 whole entry, looked up): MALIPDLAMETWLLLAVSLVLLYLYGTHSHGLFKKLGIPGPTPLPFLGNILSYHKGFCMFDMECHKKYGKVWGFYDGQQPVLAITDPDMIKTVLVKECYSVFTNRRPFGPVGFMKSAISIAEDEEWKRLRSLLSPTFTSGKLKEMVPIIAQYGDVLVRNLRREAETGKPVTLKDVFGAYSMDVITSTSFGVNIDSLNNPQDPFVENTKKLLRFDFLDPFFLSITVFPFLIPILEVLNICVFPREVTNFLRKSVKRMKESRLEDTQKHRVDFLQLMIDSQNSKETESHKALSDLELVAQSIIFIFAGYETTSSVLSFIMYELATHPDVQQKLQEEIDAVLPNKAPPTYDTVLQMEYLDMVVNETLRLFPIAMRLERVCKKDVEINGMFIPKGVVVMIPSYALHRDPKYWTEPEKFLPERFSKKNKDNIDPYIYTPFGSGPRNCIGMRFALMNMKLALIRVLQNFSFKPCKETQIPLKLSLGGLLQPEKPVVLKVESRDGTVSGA
Sequence of Atrial natriuretic peptide receptor 1 (Homo sapiens) (P16066 whole entry, looked up): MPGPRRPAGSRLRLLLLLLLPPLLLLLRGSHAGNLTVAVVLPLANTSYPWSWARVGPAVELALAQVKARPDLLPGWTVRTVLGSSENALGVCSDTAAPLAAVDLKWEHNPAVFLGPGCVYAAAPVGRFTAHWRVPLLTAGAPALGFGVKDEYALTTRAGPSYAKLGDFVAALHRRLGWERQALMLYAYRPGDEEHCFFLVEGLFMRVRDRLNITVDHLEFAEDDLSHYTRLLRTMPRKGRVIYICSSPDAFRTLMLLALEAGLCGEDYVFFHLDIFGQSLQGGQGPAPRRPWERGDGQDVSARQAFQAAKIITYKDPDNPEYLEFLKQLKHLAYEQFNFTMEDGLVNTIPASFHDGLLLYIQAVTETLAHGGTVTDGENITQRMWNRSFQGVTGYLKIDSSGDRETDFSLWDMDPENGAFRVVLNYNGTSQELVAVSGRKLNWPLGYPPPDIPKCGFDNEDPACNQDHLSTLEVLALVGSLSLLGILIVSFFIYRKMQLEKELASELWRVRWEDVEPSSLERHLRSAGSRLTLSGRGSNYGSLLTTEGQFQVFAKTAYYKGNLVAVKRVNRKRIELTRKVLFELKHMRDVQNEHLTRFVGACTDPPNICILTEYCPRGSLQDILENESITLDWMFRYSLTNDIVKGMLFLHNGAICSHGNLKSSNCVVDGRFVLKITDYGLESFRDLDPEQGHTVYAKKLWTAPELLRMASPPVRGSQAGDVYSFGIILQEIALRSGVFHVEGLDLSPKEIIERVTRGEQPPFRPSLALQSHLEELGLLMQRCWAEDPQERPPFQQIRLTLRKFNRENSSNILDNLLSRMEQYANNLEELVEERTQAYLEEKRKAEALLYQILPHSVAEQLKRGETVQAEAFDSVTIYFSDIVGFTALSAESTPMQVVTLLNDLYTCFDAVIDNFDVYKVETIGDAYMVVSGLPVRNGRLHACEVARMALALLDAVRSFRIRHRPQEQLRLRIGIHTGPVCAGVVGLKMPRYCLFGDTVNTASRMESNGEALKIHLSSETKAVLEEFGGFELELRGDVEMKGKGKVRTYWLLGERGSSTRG
Sequence of Cytochrome P450 2C19 (Homo sapiens) (P33261 whole entry, looked up): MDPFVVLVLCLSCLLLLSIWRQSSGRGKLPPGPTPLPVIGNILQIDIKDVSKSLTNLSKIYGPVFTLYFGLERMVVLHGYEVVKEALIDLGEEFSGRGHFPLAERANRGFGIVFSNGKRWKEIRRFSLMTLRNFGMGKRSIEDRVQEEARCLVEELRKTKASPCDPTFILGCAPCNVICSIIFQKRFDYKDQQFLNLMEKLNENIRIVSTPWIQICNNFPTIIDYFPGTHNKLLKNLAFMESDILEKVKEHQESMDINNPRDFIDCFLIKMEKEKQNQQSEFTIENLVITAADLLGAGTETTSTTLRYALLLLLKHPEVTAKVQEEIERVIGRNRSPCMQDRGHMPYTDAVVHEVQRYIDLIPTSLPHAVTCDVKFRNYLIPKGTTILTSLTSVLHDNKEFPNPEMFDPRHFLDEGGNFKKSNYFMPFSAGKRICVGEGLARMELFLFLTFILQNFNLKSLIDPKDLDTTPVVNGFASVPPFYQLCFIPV
Sequence of Cytochrome P450 2D6 (Homo sapiens) (P10635 whole entry, looked up): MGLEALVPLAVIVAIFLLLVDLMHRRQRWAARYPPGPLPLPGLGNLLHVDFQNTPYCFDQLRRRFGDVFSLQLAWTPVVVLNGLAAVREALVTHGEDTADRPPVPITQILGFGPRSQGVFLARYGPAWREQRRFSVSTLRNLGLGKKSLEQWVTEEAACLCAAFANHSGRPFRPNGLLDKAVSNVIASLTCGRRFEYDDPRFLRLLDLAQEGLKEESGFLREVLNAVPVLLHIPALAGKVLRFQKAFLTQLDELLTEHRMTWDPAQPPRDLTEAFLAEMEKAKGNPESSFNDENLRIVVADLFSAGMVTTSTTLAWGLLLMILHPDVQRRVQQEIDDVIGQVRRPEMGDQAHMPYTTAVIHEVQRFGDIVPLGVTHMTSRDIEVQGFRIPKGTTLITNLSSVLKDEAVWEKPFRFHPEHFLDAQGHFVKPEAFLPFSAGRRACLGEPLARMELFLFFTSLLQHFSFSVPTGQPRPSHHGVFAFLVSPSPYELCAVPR
Sequence of Cytochrome P450 2C9 (Homo sapiens) (P11712 whole entry, looked up): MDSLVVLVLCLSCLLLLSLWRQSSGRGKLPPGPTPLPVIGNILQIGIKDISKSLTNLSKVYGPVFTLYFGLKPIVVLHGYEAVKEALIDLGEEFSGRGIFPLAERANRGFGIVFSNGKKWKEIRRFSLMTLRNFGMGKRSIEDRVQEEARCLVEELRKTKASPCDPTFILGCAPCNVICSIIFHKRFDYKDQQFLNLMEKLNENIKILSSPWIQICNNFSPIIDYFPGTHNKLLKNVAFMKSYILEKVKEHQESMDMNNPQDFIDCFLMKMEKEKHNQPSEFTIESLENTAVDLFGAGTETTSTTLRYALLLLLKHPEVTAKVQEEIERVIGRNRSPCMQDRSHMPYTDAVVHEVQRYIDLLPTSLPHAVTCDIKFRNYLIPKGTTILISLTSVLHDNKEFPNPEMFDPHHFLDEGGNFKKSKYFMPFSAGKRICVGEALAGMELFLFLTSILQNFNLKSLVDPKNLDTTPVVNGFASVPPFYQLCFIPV

COc1ccc(-c2nc(-c3ccccc3)oc2NC(C)c2ccccc2)cc1 (stereo not drawn)
inactive: Potency [1] | Potency [2] | Potency [3] | Potency [4] | Potency [5]

N#CCCN(CC#Cc1ccccc1)OCc1ccccc1
active: Potency [6] 3.16 µM | Potency [7] 0.199 µM | Potency [10] 0.316 µM
inactive: activity change, positive = activation [8] -80.9% [at 11.4 µM] | activity change, negative = inhibition [9] -16.6% [at 11.4 µM] | Potency [1] | Potency [2] | Potency [3] | Potency [4] | Potency [5]

CC(=O)OC[C@H]1O[C@@H](ON=CC[C@@H]2C=C[C@@H](OC(C)=O)[C@@H](COC(C)=O)O2)[C@@H](OC(C)=O)[C@@H](OC(C)=O)[C@@H]1OC(C)=O
inactive: Potency [1] | Potency [2] | Potency [3] | Potency [4] | Potency [5]

COc1cccc([C@@H]2[C@@H](C)CC[C@@H]3C(=O)NC[C@H](O)CN32)c1
inactive: Potency [1] | Potency [2] | Potency [3] | Potency [4] | Potency [5]

C[C@@H]1C=CCCO[C@]12C(=O)N(Cc1ccc(Br)cc1)c1cccc(Br)c12
inactive: Potency [1] | Potency [2] | Potency [4] | Potency [5]

COC(=O)CCCC1=CC2=CC(=O)C(C)(OC(=O)c3cccs3)C(=O)C2=CN1CCc1c[nH]c2ccccc12 (stereo not drawn)
inactive: Potency [1] | Potency [2] | Potency [4] | Potency [5]

COc1ccc(C(=O)Oc2cc(OC)cc(OC)c2C(C)=O)cc1
inactive: activity change, negative = inhibition [6] 19.9% [at 11.4 µM] | activity change, negative = inhibition [7] -16.9% [at 11.4 µM] | activity change, negative = inhibition [9] 5.18% [at 11.4 µM] | activity, negative = inhibition [10] 27.9% [at 11.4 µM] | Potency [1] | Potency [2] | Potency [3] | Potency [4] | Potency [5]

Cc1ccc([S+](=O)([O-])N[C@@H]2COC(=O)CC=C[C@H](C)COC(=O)N[C@@H](C)C(=O)CC=C[C@H]2C)cc1
inactive: Potency [1] | Potency [2] | Potency [4] | Potency [5]

COC(=O)CC=C[C@@H](C)[C@H](NC(=O)OCC(Cl)(Cl)Cl)c1ccc2ccccc2c1
inactive: Potency [1] | Potency [2] | Potency [3] | Potency [4] | Potency [5]

COC(=O)C(C(=O)OC)[C@@H]1O[C@@]23COCC[C@]2(C)[C@@H]3c2ccccc21
inactive: Potency [1] | Potency [2] | Potency [3] | Potency [4] | Potency [5]

COc1cccc([C@H]2Oc3ccc(OC)cc3C(=NO[C@@H](C)c3cc(-c4c(C)cc(C)cc4C)no3)[C@H]2O)c1
inactive: Potency [1] | Potency [2] | Potency [3] | Potency [4] | Potency [5]

COc1ccc2c(c1)O[C@H](c1ccc3c(c1)OCO3)[C@@H](OC(=O)Nc1cc(OC)c(OC)c(OC)c1)C2=O
inactive: Potency [1] | Potency [2] | Potency [3] | Potency [4] | Potency [5]

COC(=O)C1=C(C(=O)OC)[C@@H]2N(Cc3ccccc3)c3ccccc3[C@@]23C[C@@H](C(=O)OC)N(C(=O)Nc2ccc(C(F)(F)F)cc2)C3=N1
inactive: Potency [1] | Potency [2] | Potency [4] | Potency [5]

CC1(OC(=O)c2cccs2)C(=O)C=C2C=C(c3ccsc3)OC=C2C1=O (stereo not drawn)
inactive: Potency [1] | Potency [2] | Potency [3] | Potency [4] | Potency [5]

C=CCN1C(=O)[C@]2(OCCC=C[C@@H]2C)c2cc(OC)ccc21
inactive: Potency [1] | Potency [2] | Potency [4] | Potency [5]

CCN1C(=O)N[C@@H](c2ccccc2)[C@H](C(=O)OC)[C@H]1C
inactive: Potency [1] | Potency [2] | Potency [3] | Potency [4] | Potency [5]

COC1=C[C@H](C(=O)NCCNC(C)=O)[C@@]2(C)Cc3ccccc3[C@@H]2CC1=O
inactive: Potency [1] | Potency [2] | Potency [3] | Potency [4] | Potency [5]

C=CCN1c2ccccc2[C@]23CCC(=O)N(CC4CC4)C2=NC(C(=O)OC)=C(C(=O)OC)[C@H]13
inactive: Potency [1] | Potency [2] | Potency [3] | Potency [4] | Potency [5]

CC(=O)Nc1ccc(S(=O)(=O)N2CCc3nc(-c4ccccc4)c4c(c3C2)CO[C@@H](C)C4)cc1
inactive: activity, negative = inhibition [1] -1.41% [at 1.12 µM] | Potency [2] | Potency [3] | Potency [4] | Potency [5]

COC(=O)C[C@H]1c2ccccc2C2=C(C[C@@H](C)[C@H]3C(=O)NC(=O)[C@@H]23)N1C(=O)OC
inactive: Potency [1] | Potency [2] | Potency [4] | Potency [5]

c1ccc(CCc2nc(-c3ccccc3)oc2Nc2ccc3ccccc3c2)cc1
inactive: Potency [1] | Potency [2] | Potency [4] | Potency [5]

COC(=O)N[C@@H](C=Cc1ccccc1)[C@@H](C)[N+](=O)[O-]
inactive: Potency [1] | Potency [2] | Potency [3] | Potency [4] | Potency [5]

C=CC[C@@]1(c2ccc(Br)cc2OC)Oc2ccccc2-c2nccnc21
inactive: Potency [1] | Potency [2] | Potency [4] | Potency [5]

COC(=O)C(C(=O)OC)c1ccccc1[N+](=O)[O-]
inactive: Potency [1] | Potency [2] | Potency [3] | Potency [4] | Potency [5]

COC(=O)N[C@H](CC(C)=O)c1ccc(F)cc1
inactive: Potency [1] | Potency [2] | Potency [3] | Potency [4] | Potency [5]

CC(C)=CCn1cnc2c1C(NOCc1ccccc1)=NCN2
inactive: Potency [1] | Potency [2] | Potency [3] | Potency [4] | Potency [5]

CCN(CC)CCCN1C(=O)C2=C(C1=O)C1N(C)c3ccccc3[C@@]13C[C@@H](CO)N(C(=O)CCC(=O)OC)C3=N2 (stereo partly drawn)
inactive: Potency [1] | Potency [2] | Potency [3] | Potency [4] | Potency [5]

FC(F)(F)c1cc(NC(=S)NC(c2ccccc2)c2ccccc2)cc(C(F)(F)F)c1
536 nM (active) and inactive: Potency [2]
1.34 µM (active) and inactive: Potency [1]
1.2 µM (active) and inactive: Potency [4]
inactive: Potency [5]

C=C(C)C(=O)OC[C@H]1CN2[C@H](c3ccc(Br)cc3)[C@H](C)CC[C@H]2C(=O)O1
active: Potency [4] 1.51 µM
inactive: Potency [1] | Potency [2] | Potency [5]

CCCCCCCC1=CC2=C(Cl)C(=O)C(C)(OC(C)=O)C(=O)C2=CO1 (stereo not drawn)
inactive: Potency [1] | Potency [3] | Potency [4] | Potency [5]

COC(=O)C1=C(C(=O)OC)[C@@H]2N(C)c3ccccc3[C@@]23CCC(=O)N(CC(C)C)C3=N1
inactive: Potency [1] | Potency [2] | Potency [4] | Potency [5]

Cc1cccc(C)c1Nc1oc(-c2ccccc2)nc1-c1cccc2ccccc12
inactive: Potency [1] | Potency [3] | Potency [4] | Potency [5]

COc1cccc(C(CC2=CCCCC2)NC(=O)C(F)(F)F)c1 (stereo not drawn)
inactive: Potency [1] | Potency [3] | Potency [4] | Potency [5]

CCCCCCCc1cc2ccccc2c2c(C(=O)OC)c(C(=O)OC)c(C(=O)OC)n12
inactive: Potency [1] | Potency [3] | Potency [4] | Potency [5]

C=C(C)C(O)C=Cc1ccccc1OC (stereo not drawn)
inactive: Potency [1] | Potency [3] | Potency [5]

COC(=O)N[C@H](C[N+](=O)[O-])c1cccc(C)c1
inactive: Potency [1] | Potency [3] | Potency [5]

COC(=O)CC=C[C@@H](C)[C@H](O)c1ccccc1Br
inactive: Potency [1] | Potency [5]
active: Potency [3] 1.9 µM

COc1ccc(-c2nc3c(c4c2C[C@H](c2ccccc2)OC4)CN(C(=O)c2ccco2)CC3)c(C)c1
inactive: activity, negative = inhibition [1] -2.96% [at 1.12 µM] | Potency [4] | Potency [5]
active: Potency [2] 1.69 µM

C=C(COC)C1=CCC(C(=O)OC)(C(=O)OC)[C@@H](C[N+](=O)[O-])c2ccccc21
inactive: Potency [1] | Potency [3] | Potency [4] | Potency [5]

COC(=O)C1=C(C)N(Cc2ccccc2)C(=NCc2ccccc2)NC1c1ccccc1 (stereo not drawn)
inactive: Potency [1] | Potency [3] | Potency [4] | Potency [5]

COc1ccc(-c2nc3c(c4c2C[C@H](c2ccccc2)OC4)CN(C(=O)c2cccnc2)CC3)c(C)c1
active: Potency [2] 1.51 µM and 1.69 µM
inactive: activity, negative = inhibition [1] 2.56% [at 1.12 µM] | Potency [4] | Potency [5]

CCOC(=O)c1c(C(=O)OCC)c2c3ccccc3cc(C)n2c1C(=O)OC
inactive: Potency [1] | Potency [3] | Potency [4] | Potency [5]

COC(=O)CC=C[C@@H](C)[C@@H](C=NO[C@H](C)CN1CCCc2nc(C)c(C)cc21)N[S+](=O)([O-])c1ccc(C)cc1
inactive: Potency [1] | Potency [3] | Potency [4] | Potency [5]

COC(=O)[C@H](COC(C)(C)C)NC(=O)O[C@@H]1C(=O)c2cc(OC)ccc2O[C@H]1c1cccc(OC)c1
inactive: Potency [1] | Potency [3] | Potency [4] | Potency [5]

C[C@@H]1C[C@H]2[C@@H](C)C(=O)N3[C@@H](C[C@@H](C)[C@@H]3c3ccccc3)[C@@H](C)C(=O)N2[C@H]1c1ccccc1
inactive: Potency [1] | Potency [3] | Potency [4] | Potency [5]

CCCCCCCc1cc2ccccc2c2c(C(=O)OC)c(C)c(C(=O)OC)n12
active: Potency [5] 0.944 µM
inactive: Potency [1] | Potency [3] | Potency [4]

COC(=O)[C@@]1(C=C2c3ccc(F)cc3[C@@H](OC)[C@@H]2C)[C@@H]2C=CC[C@@H]21
inactive: Potency [1] | Potency [2] | Potency [4] | Potency [5]
